Test results from PubChem BioAssay (NCI).
The panel holds about 83,000 compounds, 20% with a hit somewhere; the sample as a whole holds those more often.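 48-hour exposure, single concentration, 96-well plates; percent growth endpoint where 0 means no net growth. Active: below 10.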 Values without a mark were called inactive. Calls of active or inactive are those of the source.

Each compound was assayed on HCT-116 colon (assay: NCI-60 one-dose screen, 48 h (100 = growth as untreated, 0 = no growth, -100 = all killed)). Conditions: 10 µM unless noted.

Question: `CC1=N[C@@H]2CN(C(=O)OC(C)(C)C)C[C@@H]2n2c1cc1ccccc1c2=O` was tested. Which growth did it give?
Answer: 103%

Question: Which growth does the source give for `O=S(=O)(NCCNc1nccc(-n2cnc3ccccc32)n1)c1ccc(Br)cc1` here?
Answer: 99.8%

Question: Which growth does the source give for `Cc1cc(-c2ccc(Cl)cc2)n(Cc2nnc(SCC(=O)Nc3ccc(S(N)(=O)=O)cc3)n2C2CCCCC2)n1` here?
Answer: 107%

Question: `COc1cc(OC)cc(C(=O)Nc2sc3c(c2C(N)=O)CCC(=O)C3)c1` was tested. Which growth did it give?
Answer: 7.89% (active)

Question: `COc1cccc2cc(-c3cc4ccccc4[nH]3)/c(=N\NC(=O)c3ccc(Cl)cc3)oc12` was tested. Which growth did it give?
Answer: 21.8%

Question: `CC(C)(C)c1ccc(CC(=O)Nc2sc3c(c2C(N)=O)CCC(=O)C3)cc1` was tested. Which growth did it give?
Answer: 5.7% (active)

Question: How did the growth turn out when `c1cn2c(ccc3nc(-c4cn[nH]c4)c4c(c32)CCCC4)n1` was run?
Answer: 48.7%

Question: With `COc1cc(-c2nn(C(C)(C)C)cc2-c2ccnc(NCCCNS(=O)(=O)c3ccc(F)cc3)n2)ccc1Cl` as the compound, how does the growth read?
Answer: 56.1%

Question: `Clc1nc2ccccc2nc1-c1nnc(C2CCCCC2)o1` was tested. Which growth did it give?
Answer: 101%

Question: `CCCn1cnc2c(c1=N)C(c1ccc(F)cc1)c1sc3c(CC)cccc3c1O2` (centres undefined) was tested. Which growth did it give?
Answer: 7.53% (active)

Question: With `COc1ccc(-n2c(/C=C3\C(=O)Nc4ccccc43)ccc2CO)cc1` as the compound, how does the growth read?
Answer: 95.6%

Question: With `N#Cc1ccccc1Cn1c2nc(=N)c3ccccc3c-2nc2ccccc21` as the compound, how does the growth read?
Answer: 46.9%

Question: How did the growth turn out when `COc1cc2nc(Cl)nc(Nc3cccc(C4=Nc5c(N)nc(N)nc5NC(c5ccc(F)cc5)C4)c3)c2cc1OC` (centres undefined) was run?
Answer: -41.7% (active)

Question: With `CCn1c2ccccc2c2cc(-n3nncc3-c3ccccc3)ccc21` as the compound, how does the growth read?
Answer: 5.07% (active)
